Molecular target: AMP-activated protein kinase, AMPK (Homo sapiens) (UniProt P54646+O43741+P54619+Q9UGJ0+Q9Y478+Q13131+Q9UGI9)
Experiment: AMP-dependent Kinase enzyme assay. An in vitro enzyme assay that detects ADP turnover that is directly proportional to AMPK activity. This uses naive AMPK that is activated during the assay with MK-8722
Type: functional
Parameters: scale not given: direction of the effect not stated beside the values
Settings: 30 µM

Row | SMILES | Percent Effect
1 | CC(NC(=O)c1ccc2c(c1)COC2)c1cccc(N2CCOC2=O)c1 (stereo not given) | 5.03%
2 | CNCC(=O)NC1CC(C)(C)Cc2nc(C(C)(C)C)ncc21 (stereo not given) | -7.88%
3 | CCc1cccc(C)c1NC(=O)NCCCN(CC)S(C)(=O)=O | 22.2%
4 | Cc1ccnn1CCN1CCCC2(CCC(=O)N(C3CCCC3)C2)C1 (stereo not given) | 15.1%
5 | CN1CC(C(=O)NCCc2ccc3c(c2)OCO3)CC1=O (stereo not given) | 3.69%
6 | CCNC(=O)c1ccc(NC2CCOC3(CCCC3)C2)nn1 (stereo not given) | 2.07%
7 | Cc1csc(N2CCN(Cc3ccccn3)CC2)n1 | -1.61%
8 | CC(=O)N1CCc2nc(N(C)C)nc(NCCc3ccccc3)c2CC1 | 3.82%
9 | O=C(NCCc1cc(N2CCOCC2)nc(NC2CC2)n1)C1CC1 | 23.1%
10 | Cc1cc(C)nc(N2CCCC(C)(c3[nH]ncc3C(=O)N(C)C)C2)n1 (stereo not given) | 4.6%
11 | COc1ccc(S(=O)(=O)NC(=O)C(C)OC)c(OC)c1 (stereo not given) | -4.37%
12 | O=C(CN1CC(c2ccccc2)CC1=O)N1CCN(c2nccs2)CC1 (stereo not given) | 15.4%
13 | CN(C)Cc1cccc(-c2cccnc2C(=O)NCC2CC2)c1 | 20.3%
14 | COC(CNC(=O)c1ccc[nH]1)c1cccc(Cl)c1 (stereo not given) | 1.53%
15 | O=C(NCC1CCS(=O)(=O)C1)N(Cc1ccco1)C1CC1 (stereo not given) | -4.86%
16 | CN(CCc1ccncc1)Cc1c(C2CCCC2)[nH]c2ncccc12 | 9.38%
17 | COc1cc(NC2CCCN(c3ncccc3C#N)C2)cc(OC)c1 (stereo not given) | -37.2%
18 | Cn1cccc1C(=O)NCc1ccnc(C2CCCOC2)n1 (stereo not given) | 6.83%
19 | Cc1cc(N2CCC(n3cc(CN4CCC[C@@H]4CO)nn3)CC2)ccn1 | -0.25%
20 | Cc1cc(C)n(C2CN(C(=O)c3cn4ccsc4n3)C2)n1 | -4.27%
21 | COc1cccc(S(=O)(=O)N2CCCCC2CCN2CCOCC2)c1 (stereo not given) | 39.4%
22 | O=C(CNc1ccc(OCC2CCOCC2)cc1)NCc1ccco1 | 0.773%
23 | CC(C)C(NC(=O)NCc1cccnc1N(C)C)c1cccs1 (stereo not given) | 0.836%
24 | CCOCC1(CNCc2cc(O)c3cc(C)ccc3n2)CC1 | -2.54%

Row | SMILES | Percent Effect
25 | CCOC(=O)c1n[nH]cc1CN1CCOC(Cc2ccccc2)C1 (stereo not given) | -0.201%
26 | CCCN1C(=O)[C@H]2CC[C@@H]1CN(S(=O)(=O)c1cccc(Cl)c1)C2 | 7.5%
27 | CN(C)C(=O)N1CCN(c2cc(N3CCCC3CO)ncn2)CC1 (stereo not given) | -3.16%
28 | CSCCC(NC(N)=O)C(=O)Nc1ccc(-n2cccn2)nc1 (stereo not given) | -9.12%
29 | CCn1cnnc1CCNC(=O)c1ccc(F)c(Br)c1 | -5.58%
30 | CCc1cc(NCCCc2nc(C)no2)nc(-c2ccncc2)n1 | -1.39%
31 | CN(C)C1CCN(c2cc(-c3ccccc3)nc3ccnn23)C1 (stereo not given) | -0.347%
32 | Cc1ccccc1C(CC(=O)N1CCc2sccc2C1)NC(N)=O (stereo not given) | 11.7%
33 | Cc1noc(C(C)C)c1C(=O)N1CCC(n2cccn2)CC1 | 4.03%
34 | c1csc(CN2CCCN(c3ccc(Cn4ccnc4)cn3)CC2)c1 | -2.96%
35 | Cc1cc(CN(C)c2nc(-c3ccco3)nc3c2CCN(C)CC3)on1 | 6.52%
36 | CN(C)S(=O)(=O)N1CCCCCC1c1cc(-c2ccc(F)cc2)no1 (stereo not given) | 18%
37 | CC(C)[C@H](N)C(=O)N1CCCC(C2=Nc3ccccc3S(=O)(=O)N2)C1 (stereo not given in full) | 7.27%
38 | Cc1nn(C)c(Cl)c1C(=O)NCC1(C(N)=O)CCOCC1 | -1.15%
39 | CCN(Cc1nc(Cc2ccccc2)no1)C1CC1 | 9.85%
40 | Cc1cc(N(C)C)nc(N2CCn3c(nnc3C3CC3)C2)n1 | -2.99%
41 | Cc1ccc(CNC(=O)c2ccc(=O)n(C)n2)c(OCC2CC2)c1 | 14.4%
42 | O=C(NCc1nnc2n1CCC2)c1ccc(C2CCCO2)s1 (stereo not given) | 1.37%
43 | COc1ccc(C)c(NC(=O)NCc2ncnn2C)c1 | -3.74%
44 | Cc1c(CN2CCc3[nH]cnc3C2C(=O)O)[nH]c2ccc(F)cc12 (stereo not given) | 3.73%
45 | Cc1ccc(C(C)NC(=O)N2CCCN(CC(F)F)CC2)s1 (stereo not given) | -1.15%
46 | Cc1ccc(Oc2ncccc2CNC(=O)C2COC(=O)N2)c(F)c1F (stereo not given) | 3.47%
47 | CC(C)Cc1nc(C[S+]([O-])CC(=O)NCc2ccccc2)no1 (stereo not given) | 0.747%
48 | CCc1nc2n(n1)CC(NCC1=Cc3ccc(OC)cc3OC1)CC2 (stereo not given) | 8.35%

Row | SMILES | Percent Effect
49 | CNC(=O)c1ccnc(N2CCCC(COc3cccc(C)c3)C2)c1 (stereo not given) | 29.8%
50 | COC(=O)c1ccc(N(C(=O)c2cscn2)C(C)C)c(C)c1 | -0.314%
51 | COc1ccc(C2(C(=O)N3CC(c4cccnc4)C3)CC2(C)C)cc1 (stereo not given) | -5.88%
52 | CCn1ncc(CN2CCC(c3ncc(Cl)cc3S(C)(=O)=O)CC2)c1C | 6.21%
53 | CN(C)CCN(Cc1ccc(Cl)cc1)C(=O)c1ccn(C)c(=O)c1 | 6.12%
54 | Cc1ccccc1CN1CCCC1c1cccc(Nc2nccs2)n1 (stereo not given) | 16.4%
55 | CCCOc1cc(CNC(=O)Nc2ccccn2)ccn1 | 7.59%
56 | COc1ccc2c(c1)OCC(CNC1CCc3nc(C)nn3C1)=C2 (stereo not given) | 7.59%
57 | Cc1ccc(N2C[C@@H]3CN(C(=O)NC4CCCC4)C[C@]3(C(=O)O)C2)nn1 | -1.71%
58 | CC(C)N(Cc1ccc(C(=O)O)o1)C(C)C | 2.21%
59 | CC(OCC1CC1)C(=O)Nc1cccc(C(=O)Nc2ccccn2)c1 (stereo not given) | 23.1%
60 | Cc1ccc(CN(C(=O)NCC2CCS(=O)(=O)C2)C2CC2)o1 (stereo not given) | -7.42%
61 | Cc1nc(C(C)C)sc1C(C)N(C)C(=O)c1ccc(=O)n(C)c1 (stereo not given) | 5.47%
62 | CN1CCC(Nc2ccc(F)cc2OCC(F)(F)F)C1=O (stereo not given) | -16.7%
63 | CN1CCN(CCNC(=O)c2sccc2C2CC2)CC1 | 3.89%
64 | CCc1nnc(C(C)N2CCN(CCC(C)(C)C)CC2)o1 (stereo not given) | 8.59%
65 | Cc1ncoc1C(=O)N1CCCC(c2ccc3c(N)nn(C)c3n2)C1 (stereo not given) | 11.4%
66 | CCNc1ncc(CN2CCOC(Cc3cccc(OC)c3)C2)cn1 (stereo not given) | 0.956%
67 | CSc1nccc(N2CCC3(CCCN(Cc4cccc(C)c4)C3)C2)n1 (stereo not given) | 5.62%
68 | COCCCS(=O)(=O)N1CCN(Cc2cccn2C)CC1 | 2.25%
69 | CCc1nc(NC(=O)Cc2csc(-c3nnc[nH]3)n2)sc1C | 3.13%
70 | CC(O)c1cccc(OCc2ccon2)c1 (stereo not given) | 4.94%
71 | CCSc1cc(C(=O)NC(C)c2cccc(N3CCOC3=O)c2)ccn1 (stereo not given) | 7.17%
72 | C[C@@H]1CN(c2ccc(Cl)cn2)C[C@@]1(O)C1CC1 | 5.94%

Row | SMILES | Percent Effect
73 | CC(C)c1noc(OCC(=O)N2CCCCC2C)n1 (stereo not given) | -1.04%
74 | COc1ccc(CN(C)C(=O)CN2CC(n3cc(C)cn3)C2)cc1F | -3.71%
75 | CN(C)c1cccc(C(=O)Nc2cnn(CC(N)=O)c2)c1 | 3.58%
76 | O=C(Nc1ccccc1C(=O)NCCCN1CCOCC1)c1ccco1 | 0.765%
77 | Cn1cccc1CNCC1CCCn2cc(C(C)(C)C)nc21 (stereo not given) | -0.856%
78 | N#Cc1c(N)nc2c(c1-c1c[nH]nc1C1CCCCC1)CNCC2 | 17.6%
79 | CN(Cc1noc(-c2ccccc2)n1)C(=O)CSc1nnc(N)s1 | 1.22%
80 | COc1ncccc1C(=O)NCCn1cnc(C)cc1=O | -2.02%
81 | Cc1noc(C2CCCN(Cn3cc(Br)cn3)C2)n1 (stereo not given) | -2.31%
82 | COc1nccc(N2CC[C@H](N3CCOCC3)[C@H](CCCO)C2)c1C#N | -3.46%
83 | CCc1c(C)nn(CCN2CC3(CCOC3)CCC2=O)c1C (stereo not given) | -3.55%
84 | CN(C)C(=O)c1ccccc1NC(=O)N[C@@H]1c2ccccc2C[C@@H]1O | 3.27%
85 | COCCC(=O)N1CCCC(CCC(=O)NCc2ccccc2F)C1 (stereo not given) | 8.91%
86 | CN(Cc1cccc(-n2cccn2)c1)Cc1c[nH]cn1 | -6.63%
87 | CC(C)c1nn(C)c(Cl)c1CNCC(=O)N1CCN(C)CC1 | -14.6%
88 | CCn1nc(C)c(NC(=O)CN(C)C(C)c2ccon2)c1C (stereo not given) | -1.21%
89 | O=C(NCCN1CCOC1=O)c1cnc(-c2cccnc2)nc1 | -1.72%
90 | COC1CCCOC12CCN(C(=O)NCc1ccco1)CC2 (stereo not given) | 13%
91 | CNS(=O)(=O)c1ccc(CNC(=O)NCc2cc[nH]n2)cc1 | 2.83%
92 | O=C(c1ccc2[nH]cnc2c1)N1CCC(COc2ccccn2)CC1 | -1.03%
93 | COc1ccc(F)cc1-c1ccccc1CC1CNCCNC1=O (stereo not given) | 4.74%
94 | Cc1cc(N2CCC(O)(C(=O)O)CC2)nc2ccccc12 | 3.47%
95 | CCCNc1cc(-c2c[nH]nc2C2CCN(C(=O)C3CCC3)C2)ccn1 (stereo not given) | 43.5%
96 | O=C(NCCn1ccnc1-c1cc2n(n1)CCNC2)c1ccncc1 | 1.13%

Row | SMILES | Percent Effect
97 | CCCS(=O)(=O)CC(=O)Nc1ccsc1 | -1.52%
98 | CC(C)(O)CCc1cccc(C(=O)NCc2cnn3cccnc23)c1 | -0.643%
99 | COc1ccc(C(C)NCCc2ccc(NC(C)=O)cc2)cc1F (stereo not given) | 5.54%
100 | COC(=O)[C@@H]1C[C@@H](O)CN1Cc1ccn(-c2ccc(F)cc2)n1 | -3.45%
101 | Cc1n[nH]c(C)c1CCN(C)C(=O)c1ccc(CN2CCCCC2)cc1 | -2.68%
102 | O=C(NCc1ccco1)N1CCC(n2cc(-c3ccccn3)nn2)CC1 | 0.674%
103 | CCCNC(=O)c1[nH]nc(C2CC2)c1Br | 2.02%
104 | COc1c(C2CCCN2CC(=O)N(C)Cc2ccco2)c(C)nn1C (stereo not given) | 1.41%
105 | Cc1nn(C)c2nc(N(Cc3nccs3)C3CC3)sc12 | 1.18%
106 | Cc1cc(C(=O)N2CC[C@@]3(O)CCN(C(=O)N4CCCC4)C[C@H]3C2)no1 | 5.71%
107 | CCc1cc(=O)[nH]c(-c2ccc(NC(C)CN3CCOCC3)nc2)n1 (stereo not given) | -2.92%
108 | CCOc1ccccc1-n1c(C2CC(=O)N(C)C2)n[nH]c1=O (stereo not given) | 7.89%
109 | CC(C)c1nn(C)c(N(C)C)c1CNCc1ccnc(N(C)C)c1 | -12.6%
110 | CC(C)c1nc(CSc2nnc(C3CC3)n2CC(N)=O)no1 | -5.73%
111 | Cc1cc(C)c2[nH]c(C(=O)NCCN3CCCC3=O)c(C)c2c1 | 13.3%
112 | Cc1nnc2n1CCN(C(=O)C(C)Oc1ccc(C#N)cc1)C2 (stereo not given) | 13%
113 | CCCc1cc(C(=O)NC(COC)c2ccnn2C)no1 (stereo not given) | -16.8%
114 | CC(C)Cc1noc(CC2CCS(=O)(=O)C2)n1 (stereo not given) | -13.3%
115 | CN1CCCN(c2ccc(F)cc2CNC(=O)c2cccnc2)CC1 | 38.2%
116 | Cc1nc(N)cc(NCc2csc(N(C)C)n2)n1 | -14.5%
117 | CSc1ccc(CNC2CCCc3c2cnn3C)cc1 (stereo not given) | 7.44%
118 | CC(=O)c1sc(C(NC(=O)c2ccccc2)C2CC2)nc1C (stereo not given) | -2.1%
119 | Cc1cncc(C2CCN(Cc3cnc(C)nc3)CC2)n1 | 9.99%
120 | CC(C)CN1CCC(NC(=O)N(C)Cc2csc3ccccc23)CC1 | 0.225%
